# Results filed as inconclusive are left out. Active and inactive are the calls of the source. Calls follow the shape of the dose curve; as a rule, active = well fitted cell-killing curve with a large enough effect; inconclusive = small, poorly fitted or top-dose-only effect; inactive = flat fitted curve, though single readings scatter.
# Assay: qHTS assay to identify small molecule inhibitors of chordoma cells - UCH-2 (AID 1259356)
# Conditions: UCH-2 chordoma viability, CellTiter-Glo ATP luminescence, 48 h; series mostly up to 46.1 µM
# Excerpt: NIH Chemical Genomics Center [NCGC]
# Chordoma is a rare and slow growing tumor that can occur anywhere along the spine, from the base of the skull to the tailbone. Current treatment options for chordoma is surgery and radiation therapy for those who are not candidates for surgery. But chordomas tend to return in the same location or surrounding areas of the original tumor after surgery and/or radiation. Chemotherapy can slow down the progression of the tumor. As chordoma is slow growing, the general cytotoxic agents that kill fast growing cells are ineffective, and some patients have been reported to respond to molecularly targeted drugs.
# NCATS Pharmaceutical Collection (NPC) containing approximately 3000 clinically approved and investigational drugs were used to screen at 15 concentrations in a chordoma cell lines, UCH-2, to identify small molecule compounds that can inhibit chordoma cell growth.
# NCGC Assay Protocol Summary:
# Human chordoma cell line UCH-2 was dispensed at 800 per well in 4uL of culture medium into white solid bottom 1536-well plates (Corning Life Sciences, Corning, NY) using a Multidrop Combi (Thermo Scientific, Waltham, MA) dispenser. The assay plates were incubated at 37 C and 5% CO2 for an overnight, and then 23nL of compounds dissolved in DMSO and positive control were transferred using a Pintool station (Wako, San Diego, CA). Compound treatment was followed by the addition of 1uL of the combination compounds (1uM Auranofin, 500nM each of Camptothecin, Doxorubicin, Rubitecan, and Topotecan) and assay medium to each well of the assay plates using Flying Reagent Dispenser (FRD, Aurora Discovery, San Diego, CA). The assay plates were incubated at 37 C and 5% CO2 for 48hr. Then 5uL of CellTiter-Glo reagent (Promega Corporation, Madison, WI) was added to each well of the assay plates using FRD. After 30min incubation at room temperature, the luminescence signal was quantified using a ViewLux plate reader (PerkinElmer, Shelton, CT).
row,SMILES,outcome
1,CC(C)=CC1C(C(=O)OCN2C(=O)C3=C(CCCC3)C2=O)C1(C)C (stereo not given),inactive
2,Clc1cccc(SC2CCNCC2)n1,inactive
3,O=C(N/N=C/c1ccc([N+](=O)[O-])o1)c1cc([N+](=O)[O-])cc([N+](=O)[O-])c1O,inactive
4,C[C@@H](N)[C@@H](O)c1ccccc1,inactive
5,O=C(O)CCCc1ccc(N(CCCl)CCCl)cc1,inactive
6,CN1C(=O)NC(=O)C(C)(C2=CCCCC2)C1=O (stereo not given),inactive
7,O=C1CN=C(c2ccccc2)c2cc([N+](=O)[O-])ccc2N1,inactive
8,CCC(C)(C)c1ccc(O)cc1,inactive
9,COP(=S)(OC)SCN1C(=O)c2ccccc2C1=O,inactive
10,C=C(C)[C@H]1CN[C@H](C(=O)O)[C@H]1CC(=O)O,inactive
11,COC(=O)[C@@H](N)CCCN/C(N)=N/[N+](=O)[O-],inactive
12,NC(=O)CS(=O)C(c1ccccc1)c1ccccc1 (stereo not given),inactive
13,Nc1nc(N)nc(NC2CC2)n1,inactive
14,CC(NC(C)(C)C)C(=O)c1cccc(Cl)c1 (stereo not given),inactive
15,O=C1OC(c2ccc(O)c(S(=O)(=O)O)c2)(c2ccc(O)c(S(=O)(=O)O)c2)c2c(Br)c(Br)c(Br)c(Br)c21,inactive
16,CC(=O)OCC1=C(C(=O)O)N2C(=O)[C@@H](N)[C@H]2SC1,inactive
17,COC(=O)C(c1ccccc1)C1CCCCN1 (stereo not given),inactive
18,C[C@]12CCC(=O)C=C1CC[C@@H]1[C@@H]2CC[C@]2(C)C(=O)CC[C@@H]12,inactive
19,CCCC(C)(COC(N)=O)COC(N)=O,inactive
20,Cc1ncsc1CCCl,inactive

row,SMILES,outcome
1,c1ccc2c(c1)sc1ccccc12,inactive
2,O=[N+]([O-])O[C@H]1CO[C@H]2[C@@H]1OC[C@H]2O[N+](=O)[O-],inactive
3,C[C@](O)(CS(=O)(=O)c1ccc(F)cc1)C(=O)Nc1ccc(C#N)c(C(F)(F)F)c1,inactive
4,COC1CC(=C(c2cccs2)c2cccs2)C[N+](C)(C)C1 (stereo not given),inactive
5,COP(=S)(OC)Oc1ccc(S(=O)(=O)N(C)C)cc1,inactive
6,O=C1c2ccccc2C(=O)C1C(=O)C(c1ccccc1)c1ccccc1,inactive
7,CN1C(=O)CC(=O)N(c2ccccc2)c2cc(Cl)ccc21,inactive
8,CCC1(c2ccccc2)C(=O)N(COC)C(=O)N(COC)C1=O,inactive
9,Clc1ccc(C(c2ccc(Cl)cc2)C(Cl)(Cl)Cl)cc1,inactive
10,CN1C(=O)COc2c(C(=O)NC3CN4CCC3CC4)cc(Cl)cc21 (stereo not given),inactive
11,CC(C)c1c(CN(C)C(C)Cc2ccccc2)n(C)n(-c2ccccc2)c1=O (stereo not given),inactive
12,CCC1(CC)C(=O)C=CNC1=O,inactive
13,NNc1ccccc1,inactive
14,CCOP(=S)(OCC)Oc1ccc2c(C)c(Cl)c(=O)oc2c1,inactive
15,CCCCCN(C)CCC(O)(P(=O)(O)O)P(=O)(O)O,inactive
16,C[C@]12CC[C@@H]3c4ccc(OC(=O)N(CCCl)CCCl)cc4CC[C@H]3[C@@H]1CC[C@@H]2O,inactive
17,NC1=NC(=O)C(c2ccccc2)O1 (stereo not given),inactive
18,CC(=O)NC1CCSC1=O (stereo not given),inactive
19,Oc1ccc(Cl)cc1,inactive
20,CC(C)C[C@H](CN)CC(=O)O,inactive

# — PubChem BioAssay (NCATS)
